Experimental data: PubChem BioAssay AID2330 (Broad Institute, 2010)
The whole screen tested about 37,000 compounds, of which about 2,800 (7.6%) were called active. Inconclusive results (about 1%) are left out. Only a selection was taken, and actives are over-represented in it overall. A number with no mark means an inactive call. Rule as the data show it: active = inhibition above about 80%; inconclusive = no clear call, values can overlap the other calls; inactive = below that.

Assay: NOMO-1 AML cell viability reduction, primary screen, STK33 inhibitor project, CellTiter-Glo luminescence (AID 2330)
Conditions: NOMO-1 AML viability, 72 h, stronger effect = higher value, concentration not given here

| SMILES | inhibition |
| --- | --- |
| C[C@H](CO)N1C[C@H](C)[C@@H](CN(C)Cc2ccc(C(=O)Nc3ccccc3N)cc2)Oc2c(NC(=O)c3ccc(-c4nccs4)cc3)cccc2C1=O | 138% (active) |
| Cc1ccc(C23CC4CC(CC(CN)(C4)C2)C3)cc1C | 116% (active) |
| Cc1cc(C)n2nc(SCC(=O)Nc3ccccc3[N+](=O)[O-])nc2n1 | 4.39% |
| C[C@@H]1CCCCO[C@H](CN(C)Cc2ccccc2)[C@@H](C)CN([C@H](C)CO)C(=O)c2cc(NS(=O)(=O)c3ccc(Cl)cc3)ccc2O1 | 40.5% |
| Cc1noc(C)c1NC(=O)Nc1ccc2c(c1)CC(=O)N([C@@H](C)CO)C[C@@H](C)[C@@H](CN(C)Cc1ccc(Cl)c(Cl)c1)O2 | 58.1% |
| C[C@@H]1CN([C@@H](C)CO)C(=O)c2cccc(NC(=O)Nc3ccc(C(F)(F)F)cc3)c2O[C@@H]1CN(C)S(=O)(=O)c1cccs1 | 96.7% (active) |
| C[C@@H]1CN([C@@H](C)CO)C(=O)c2cc(NC(=O)Cc3ccccc3)ccc2O[C@@H]1CN(C)Cc1ccc(Oc2ccccc2)cc1 | 112% (active) |
| C[C@@H]1CN([C@H](C)CO)C(=O)Cc2cc(NC(=O)Nc3ccccc3)ccc2O[C@H]1CN(C)Cc1ccc(Cl)c(Cl)c1 | 30.1% |
| COc1cccc(-c2cc(C(F)(F)F)n3nc(C(=O)NCc4ccccn4)cc3n2)c1 | 12.5% |
| C[C@H]1CN([C@@H](C)CO)C(=O)c2cc(NC(=O)Nc3ccccc3)ccc2O[C@@H]1CN(C)C(=O)Nc1ccccc1 | 6.27% |
| Cc1cc(=O)oc2cc(OC(C)C(=O)Nc3ccc(Cl)c(C(F)(F)F)c3)ccc12 (stereo not given) | 4.93% |
| CC(C)NC(=O)Nc1ccc2c(c1)C(=O)N([C@@H](C)CO)C[C@@H](C)[C@H](CN(C)C(=O)NC1CCCCC1)O2 | 30.5% |
| CCN(CC)C(=O)c1ccc(O)c(OC)c1 | -13.3% |
| COc1ccc(NC(=O)CSc2nnc(-c3ccc(Br)cc3)n2C)cc1 | 16.2% |
| Cc1ccc(S(=O)(=O)Nc2ccc3c(c2)CC(=O)N([C@@H](C)CO)C[C@H](C)[C@H](CN(C)Cc2ccc(C(=O)Nc4ccccc4N)cc2)O3)cc1 | 139% (active) |
| C[C@@H]1CN([C@H](C)CO)C(=O)c2cccc(NS(C)(=O)=O)c2O[C@@H]1CN(C)C(=O)Nc1cccc2ccccc12 | -9.1% |
| O=C(CC(C(=O)O)N1CCNCC1)Nc1cccc(Cl)c1 (stereo not given) | 9.13% |
| C[C@H]1CN([C@@H](C)CO)C(=O)Cc2cc(NS(=O)(=O)c3ccccc3)ccc2O[C@H]1CN(C)Cc1ccc(C(=O)Nc2ccccc2N)cc1 | 141% (active) |
| CCn1c2ccccc2c2nnc(SCC(=O)O)nc21 | 11.8% |
| COc1ccc(S(=O)(=O)N(C)C[C@@H]2Oc3ccc(NC(=O)Cc4cn(C)c5ccccc45)cc3C(=O)N([C@H](C)CO)C[C@H]2C)cc1 | 3.23% |
| C[C@@H]1CN([C@H](C)CO)C(=O)Cc2cc(NS(=O)(=O)c3ccc(Cl)cc3)ccc2O[C@@H]1CN(C)S(=O)(=O)c1ccc(Cl)cc1 | 19.9% |
| O=C1NC(Cc2c[nH]c3ccccc23)C(=O)N2CCCC12 (stereo not given) | 14.5% |
| COC(=O)c1sc(SC)c(-c2ccn(S(=O)(=O)c3ccc(Cl)cc3)n2)c1C | -4.42% |
| C[C@H]1CN([C@@H](C)CO)C(=O)c2cc(NC(=O)CCN3CCOCC3)ccc2O[C@@H]1CN(C)C(=O)Nc1ccc(C(F)(F)F)cc1 | 22.5% |
| CC(C)NC(=O)N(C)C[C@H]1Oc2c(NC(=O)C3CCCCC3)cccc2C(=O)N([C@@H](C)CO)C[C@H]1C | -7.34% |
| CCc1cc(C(=O)OC)c(NC(=S)Nc2ccc(OC)cc2[N+](=O)[O-])s1 | 22.2% |
| C[C@@H]1CCCCO[C@H](CN(C)S(=O)(=O)c2ccccc2)[C@@H](C)CN([C@H](C)CO)C(=O)c2cc(NC(=O)Nc3ccc(F)cc3)ccc2O1 | 33.7% |
| COc1ccc(S(=O)(=O)Nc2ccc3c(c2)CC(=O)N([C@@H](C)CO)C[C@@H](C)[C@@H](CN(C)C(=O)Nc2c(C)noc2C)O3)cc1 | -6.01% |

| SMILES | inhibition |
| --- | --- |
| COc1ccc(NC(=O)N(C)C[C@@H]2Oc3ccc(NS(C)(=O)=O)cc3C(=O)N([C@@H](C)CO)C[C@@H]2C)cc1 | 22.3% |
| C[C@@H]1CN([C@H](C)CO)C(=O)c2cccc(NS(=O)(=O)c3ccc(Cl)cc3)c2O[C@@H]1CN(C)Cc1ccc(Oc2ccccc2)cc1 | 49.7% |
| Cc1ccc(S(=O)(=O)N(C)C[C@@H]2Oc3c(NC(=O)Nc4c(C)noc4C)cccc3C(=O)N([C@@H](C)CO)C[C@@H]2C)cc1 | 22.7% |
| C=CCn1c(SCc2nc3ccccc3[nH]2)nnc1-c1cccc(C)c1 | 1.23% |
| C[C@@H]1CN([C@H](C)CO)C(=O)c2cc(NC(=O)Cn3cnnn3)ccc2O[C@@H]1CN(C)Cc1ccc(C(F)(F)F)cc1 | 21.9% |
| C[C@@H]1CN([C@H](C)CO)C(=O)c2cccc(NC(=O)c3cnccn3)c2O[C@@H]1CN(C)Cc1ccc(C(=O)Nc2ccccc2N)cc1 | 126% (active) |
| C[C@H]1CN([C@@H](C)CO)C(=O)c2cc(NS(=O)(=O)c3ccc(F)cc3)ccc2O[C@H]1CN(C)CC1CC1 | 16.3% |
| C[C@H]1CN([C@@H](C)CO)C(=O)Cc2cc(NS(=O)(=O)c3ccc(Cl)cc3)ccc2O[C@@H]1CN(C)S(=O)(=O)c1ccccc1 | 48.5% |
| C[C@H]1CN([C@@H](C)CO)C(=O)c2cc(NC(=O)Cc3cn(C)c4ccccc34)ccc2O[C@H]1CN(C)CC1CCCCC1 | 15% |
| O=C(Oc1ccccc1)c1cccc(COC(=O)c2cc3ccccc3oc2=O)c1 | 5.03% |
| CS(=O)(=O)N(CC(=O)Nc1ccc(F)c(F)c1)c1ccccc1F | -8.09% |
| C[C@@H]1CN([C@H](C)CO)C(=O)c2cc(NC(=O)Nc3ccccc3)ccc2O[C@@H]1CN(C)Cc1ccc(Cl)c(Cl)c1 | 88.9% (active) |
| COc1ccc(CN(C)C[C@@H]2Oc3ccc(NC(=O)Nc4ccc5c(c4)OCO5)cc3CC(=O)N([C@H](C)CO)C[C@H]2C)cc1 | 8.79% |
| Cc1ccc(OCC(=O)Nc2cccc(NC(=O)c3ccco3)c2)cc1C | 30.6% |
| CC(C)NC(=O)Nc1ccc2c(c1)CC(=O)N([C@H](C)CO)C[C@@H](C)[C@@H](CN(C)Cc1ccc(C(=O)Nc3ccccc3N)cc1)O2 | 60.7% |
| C[C@H](CO)N1C[C@H](C)[C@H](CN(C)S(=O)(=O)c2ccc(Cl)cc2)Oc2c(NS(C)(=O)=O)cccc2C1=O | 9.14% |
| C[C@H](CO)N1C[C@H](C)[C@H](CN(C)Cc2ccc(C(=O)Nc3ccccc3N)cc2)Oc2ccc(NS(C)(=O)=O)cc2C1=O | 50.3% |
| CNC[C@@H]1Oc2ccc(NC(=O)Nc3ccc4c(c3)OCO4)cc2C(=O)N([C@H](C)CO)C[C@@H]1C | 6.4% |
| CC(C)NC(=O)Nc1cccc2c1O[C@@H](CN(C)S(=O)(=O)c1ccc(F)cc1)[C@@H](C)CN([C@H](C)CO)C2=O | -7.11% |
| C[C@H](CO)N1C[C@H](C)[C@@H](CN(C)Cc2ccc(Cl)c(Cl)c2)Oc2c(NC(=O)Nc3ccccc3)cccc2C1=O | 59.3% |
| Oc1ccc(CN2CCCC2)c2cccnc12 | 141% (active) |
| COC(=O)c1cc(NC(=O)Cc2ccccc2[N+](=O)[O-])ccc1Cl | 62.9% |
| C[C@@H]1CN([C@@H](C)CO)C(=O)c2cc(NS(=O)(=O)c3ccccc3)ccc2O[C@H]1CN(C)CC1CC1 | -13.4% |
| C[C@H](CO)N1C[C@H](C)[C@@H](CN(C)Cc2ccc(C(F)(F)F)cc2)Oc2c(NC(=O)NC3CCCCC3)cccc2C1=O | 83.9% (active) |
| CCCc1nc2c(C)cc(-c3nc4ccccc4n3C)cc2n1Cc1ccc(-c2ccccc2C(=O)O)cc1 | 0.908% |
| COc1ccc(CN(C)C[C@@H]2Oc3ccc(NC(=O)Nc4cccc5ccccc45)cc3C(=O)N([C@H](C)CO)C[C@H]2C)cc1 | -6.53% |
| C[C@@H]1CN([C@@H](C)CO)C(=O)c2cc(NC(=O)Nc3cccc4ccccc34)ccc2O[C@@H]1CN(C)Cc1ccc(-c2ccccc2)cc1 | 109% (active) |
